Results from PubChem BioAssay AID1159580 (chemical genetic matrix, 2015).
Where “and” joins values, the source holds several entries; their conditions need not be identical. Equal values may be shown once. About 2,000 (36%) of roughly 5,500 compounds were called active. Roughly 18% stayed inconclusive and do not appear here. No stated cut-off is given here; in the data, active means normalized growth mostly below about 0.91 (no sharp cut-off); inconclusive means no clear call, values can overlap the other calls; inactive means mostly above about 0.92. The list shows a part of the results.

Experiment: chemical genetic growth profiling, strain panel (AID 1159580);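 further: tested at 20 µM; growth read once vehicle control cultures reached saturation at 30 °C; 1 = growth at the plate median or of vehicle wells; lower values mean less growth of the strain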
Settings: growth OD

Measured: normalized growth

NCCc1c[nH]c2ccccc12
inactive: S. cerevisiae deletion strains, locus YJR075W, strain HOC1, hits give low values 1.01 and 0.992 | S. cerevisiae deletion strains, locus YKL009W, strain mrt4, hits give low values 0.991 | S. cerevisiae deletion strains, locus YKL068W, hits give low values 0.987 | S. cerevisiae deletion strains, locus YKL085W, strain MDH1 (second series), hits give low values 0.996 | S. cerevisiae deletion strains, locus YKL085W, strain MDH1, hits give low values 0.996 | S. cerevisiae deletion strains, locus YKL160W, strain elf1, hits give low values 0.968 | S. cerevisiae deletion strains, locus YKL190W, strain CNB1, hits give low values 0.996 | S. cerevisiae deletion strains, locus YKR001C, strain vps1, hits give low values 0.987 | S. cerevisiae deletion strains, locus YKR026C, strain gcn3, hits give low values 0.958 | S. cerevisiae deletion strains, locus YKR091W, strain srl3, hits give low values 0.976 | S. cerevisiae deletion strains, locus YLL001W, strain dnm1, hits give low values 0.958 | S. cerevisiae deletion strains, locus YLL026W, hits give low values 0.941 | S. cerevisiae deletion strains, locus YLL041C, strain sdh2, hits give low values 0.965 | S. cerevisiae deletion strains, locus YLR027C, strain aat2, hits give low values 0.974 | S. cerevisiae deletion strains, locus YLR039C, strain RIC1, hits give low values 0.988 | S. cerevisiae deletion strains, locus YLR058C, strain SHM2, hits give low values 0.975 | S. cerevisiae deletion strains, locus YLR102C, strain apc9, hits give low values 0.996 | S. cerevisiae deletion strains, locus YLR113W, strain HOG1, hits give low values 0.999 | S. cerevisiae deletion strains, locus YLR221C, strain rsa3, hits give low values 0.998 | S. cerevisiae deletion strains, locus YLR258W, strain gsy2, hits give low values 0.965 | S. cerevisiae deletion strains, locus YLR262C, strain YPT6 (second series), hits give low values 0.956 | S. cerevisiae deletion strains, locus YLR262C, strain YPT6, hits give low values 0.934 | S. cerevisiae deletion strains, locus YLR268W, strain sec22, hits give low values 1.06 | S. cerevisiae deletion strains, locus YLR320W, strain mms22, hits give low values 0.985 | S. cerevisiae deletion strains, locus YLR330W, strain CHS5, hits give low values 0.973 | S. cerevisiae deletion strains, locus YLR342W, strain FKS1 (second series), hits give low values 0.986 | S. cerevisiae deletion strains, locus YLR342W, strain FKS1, hits give low values 0.972 | S. cerevisiae deletion strains, locus YLR357W, strain rsc2, hits give low values 0.987 | S. cerevisiae deletion strains, locus YLR370C, strain arc18, hits give low values 0.94 | S. cerevisiae deletion strains, locus YLR371W, strain rom2, hits give low values 0.982 | S. cerevisiae deletion strains, locus YLR384C, strain iki3, hits give low values 0.949 | S. cerevisiae deletion strains, locus YLR418C, strain cdc73, hits give low values 0.99 | S. cerevisiae deletion strains, locus YML016C, strain PPZ1, hits give low values 0.99 | S. cerevisiae deletion strains, locus YML032C, strain rad52, hits give low values 1.01 | S. cerevisiae deletion strains, locus YML120C, strain ndi1, hits give low values 0.962 | S. cerevisiae deletion strains, locus YML124C, strain tub3, hits give low values 0.988 | S. cerevisiae deletion strains, locus YMR058W, strain fet3, hits give low values 0.96 | S. cerevisiae deletion strains, locus YMR078C, strain ctf18, hits give low values 0.986 | S. cerevisiae deletion strains, locus YMR125W, strain sto1, hits give low values 0.96 | S. cerevisiae deletion strains, locus YMR129W, hits give low values 0.973 | S. cerevisiae deletion strains, locus YMR205C, strain PFK2, hits give low values 0.975 | S. cerevisiae deletion strains, locus YMR223W, strain ubp8, hits give low values 0.955 | S. cerevisiae deletion strains, locus YMR231W, strain pep5, hits give low values 0.97 | S. cerevisiae deletion strains, locus YMR263W, strain SAP30, hits give low values 0.995 | S. cerevisiae deletion strains, locus YMR307W, strain GAS1, hits give low values 0.987 | S. cerevisiae deletion strains, locus YNL067W, strain RPL9B, hits give low values 1.03 | S. cerevisiae deletion strains, locus YNL071W, strain lat1, hits give low values 0.973 | S. cerevisiae deletion strains, locus YNL128W, strain TEP1, hits give low values 0.976 | S. cerevisiae deletion strains, locus YNL153C, strain GIM3, hits give low values 1.02 | S. cerevisiae deletion strains, locus YNL175C, strain NOP13, hits give low values 1 | S. cerevisiae deletion strains, locus YNL183C, strain NPR1, hits give low values 0.97 | S. cerevisiae deletion strains, locus YNL197C, strain WHI3, hits give low values 0.989 | S. cerevisiae deletion strains, locus YNL209W, strain ssb2, hits give low values 0.96 | S. cerevisiae deletion strains, locus YNL224C, strain SQS1, hits give low values 1 | S. cerevisiae deletion strains, locus YNL233W, strain BNI4, hits give low values 1.01 | S. cerevisiae deletion strains, locus YNL248C, strain rpa49, hits give low values 0.986 | S. cerevisiae deletion strains, locus YNL250W, strain rad50, hits give low values 0.974 | S. cerevisiae deletion strains, locus YNL271C, strain bni1, hits give low values 0.994 | S. cerevisiae deletion strains, locus YNL298W, strain CLA4, hits give low values 0.995 | S. cerevisiae deletion strains, locus YNL307C, strain MCK1, hits give low values 0.984 | S. cerevisiae deletion strains, locus YNL322C, strain KRE1 (second series), hits give low values 0.943 | S. cerevisiae deletion strains, locus YNL322C, strain KRE1, hits give low values 0.988 | S. cerevisiae deletion strains, locus YNR049C, strain mso1, hits give low values 0.959 | S. cerevisiae deletion strains, locus YNR052C, strain pop2, hits give low values 0.985 | S. cerevisiae deletion strains, locus YOL006C, strain TOP1, hits give low values 1.05 | S. cerevisiae deletion strains, locus YOL012C, strain htz1 1.16 | S. cerevisiae deletion strains, locus YOL147C, strain pex11, hits give low values 0.988 | S. cerevisiae deletion strains, locus YOR001W, strain rrp6, hits give low values 0.971 | S. cerevisiae deletion strains, locus YOR061W, strain CKA2, hits give low values 0.97 | S. cerevisiae deletion strains, locus YOR069W, strain VPS5, hits give low values 0.992 | S. cerevisiae deletion strains, locus YOR070C, strain gyp1, hits give low values 0.982 | S. cerevisiae deletion strains, locus YOR080W, strain dia2, hits give low values 0.959 | S. cerevisiae deletion strains, locus YOR083W, strain WHI5 (second series), hits give low values 0.966 | S. cerevisiae deletion strains, locus YOR083W, strain WHI5, hits give low values 0.982 | S. cerevisiae deletion strains, locus YOR106W, strain vam3, hits give low values 0.942 | S. cerevisiae deletion strains, locus YOR136W, strain idh2, hits give low values 0.978 | S. cerevisiae deletion strains, locus YOR144C, strain elg1, hits give low values 0.999 | S. cerevisiae deletion strains, locus YOR184W, strain ser1, hits give low values 1 | S. cerevisiae deletion strains, locus YOR231W, strain MKK1, hits give low values 0.979 | S. cerevisiae deletion strains, locus YOR265W, strain rbl2, hits give low values 0.954 | S. cerevisiae deletion strains, locus YOR270C, strain vph1, hits give low values 0.892 | S. cerevisiae deletion strains, locus YOR290C, strain snf2, hits give low values 0.959 | S. cerevisiae deletion strains, locus YOR316C, strain cot1, hits give low values 0.995 | S. cerevisiae deletion strains, locus YPL051W, strain arl3, hits give low values 0.973 | S. cerevisiae deletion strains, locus YPL055C, strain LGE1, hits give low values 0.99 | S. cerevisiae deletion strains, locus YPL078C, strain atp4, hits give low values 0.943 | S. cerevisiae deletion strains, locus YPL106C, strain sse1, hits give low values 0.916 | S. cerevisiae deletion strains, locus YPL240C, strain hsp82, hits give low values 0.962 | S. cerevisiae deletion strains, locus YPL241C, strain CIN2, hits give low values 0.99 and 0.999 | S. cerevisiae deletion strains, locus YPL256C, strain CLN2, hits give low values 0.951 | S. cerevisiae deletion strains, locus YPR119W, strain clb2, hits give low values 0.992 | S. cerevisiae deletion strains, locus YPR141C, strain kar3, hits give low values 0.983 | S. cerevisiae deletion strains, locus YPR163C, strain tif3, hits give low values 0.986 | S. cerevisiae deletion strains, locus YPR167C, strain met16, hits give low values 0.994 | S. cerevisiae deletion strains, strain wtn01, hits give low values 1.02 | S. cerevisiae strains, strain wild type, hits give low values 0.987
